Source: PubChem BioAssay
This excerpt belongs to a sample that is enriched for hits.
TTR transcr act: TTR transcription activators in neuroblastoma reporter cells, primary screen, cell-based, luminescence, SH-SY5Y, TTR promoter Gaussia luciferase. 1.3% of 92,000 active. activation, % at 16.7 µM. AID 1117267, 2014. 100% = recombinant luciferase protein wells;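 active means activation above the mean of all tested compounds plus 3 SD, cut at about 9.5% in these data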;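 further: cells exposed to compounds for one day before reading; 0% = median of all test compound wells on the plate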
HuH7 TTR inh: TTR promoter reporter inhibitors in hepatoma cells, counter-screen for TTR transcription activator project, cell-based, luminescence, HuH7 hepatoma. shares compounds with TTR transcr act. inhibition, % at 16.7 µM. 4% of 1,100 active. HuH7 TTR promoter-Gaussia luciferase reporter;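 active means average inhibition above the solvent-only control wells' mean plus 3 SD, cut at about 15% in these data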;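 further: 0% = cells with DMSO only and 100% = cells with inhibitor control FD; inhibitors lower well luminescence so higher value means more inhibition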
TTR act confirm: TTR transcription activators, retest, confirmation, cell-based, luminescence, SH-SY5Y, triplicate. activation, % at 16.7 µM. shares compounds with TTR transcr act. AID 1117280, 2014. 1,100 tested, under 10 active. SHSY5Y TTR promoter Gaussia luciferase; 100% = purified Lucia enzyme wells, no cells;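 active means mean activation above a set limit taken from the earlier primary screen, cut at about 11% in these data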;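 further: 0% = DMSO-treated cells and 100% = recombinant Lucia luciferase without cells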
* hit, by the source's call.

SMILES	TTR transcr act	others
O=C1Nc2ccccc2C1=O	0
Cc1cc(C)cc(-c2c(C(=O)c3ccc(Br)cc3)[nH]c(N)c2C(=O)NCc2ccc(Cl)cc2)c1	-1
Cc1ccc(-c2cc(-c3ccccc3)nc(NN)n2)cc1	3
CCC(c1nnnn1Cc1ccco1)N(Cc1cc2cc(C)cc(C)c2[nH]c1=O)CC1CCCO1 (stereo unspecified)	18*	HuH7 TTR inh=14;TTR act confirm=0
CC(=N/O)/C(C)=N\NC(=O)c1ccccn1	2
COC(=O)c1cn(-c2ccccc2)nc1-c1ccncc1	-3
CCCCNC(=O)C[C@@H]1C[C@@]2(C(=O)OC)CC(C)(C)CC=C2N(Cc2ccc3c(c2)OCO3)C1=O	-2
c1cc(N2CCCCC2)nc(N2CCCCC2)n1	1
COc1ccc(-n2c(N)c(C(=O)NCc3cccnc3)sc2=S)cc1	9.9*	HuH7 TTR inh=-24;TTR act confirm=0
C1=Nc2ccccc2CN1c1ccccc1	1
CN1CCN(C(=O)c2ccc(Cl)c(S(=O)(=O)N3CCCCC3)c2)CC1	3
COc1ccc2c(C=Nc3c(C)n(C)n(-c4ccccc4)c3=O)c(O)n(Cc3ccco3)c(=O)c2c1	-2
COC(=O)C1=C(N)N(c2ccccc2C(F)(F)F)C2=C(C(=O)CCC2)C1c1ccc2c(c1)OCO2 (stereo unspecified)	-4
COc1cccc(-n2c(SCC(=O)Nc3ccc4c(c3)CCC4)nc3ccccc3c2=O)c1	0
Cc1c(C#N)c(N)c(C(=O)c2ccccc2)n1Cc1ccccc1	-3
COc1c(S(=O)(=O)N2CCN(c3ccc(F)cc3)CC2)ccc(Cl)c1Cl	0
CCOC(=O)C(Cc1ccc(OC)c([N+](=O)[O-])c1)NC(=O)CCC(=O)Nc1ccc(C)cc1 (stereo unspecified)	1
COCCn1nnnc1C(CC(C)C)N1CCN(c2ccccc2)CC1 (stereo unspecified)	1
CCOC(=O)CCCNC(=O)COC(=O)c1ccc(O)cc1	0
CC(C)(C)NC(=O)[C@@H](c1cccnc1)N(C(=O)c1ccco1)c1ccc(C(C)(C)C)cc1	5
CC(C)(C)C(=O)Nc1cc2nn(-c3ccccc3)nc2cc1Cl	-1
O=C(c1cccc([N+](=O)[O-])c1)N1CCN(c2ccccn2)CC1	-2
Cn1c(=O)c2c(nc(CN3CCc4ccccc4C3)n2CCCO)n(C)c1=O	15*	HuH7 TTR inh=-8;TTR act confirm=0
COc1ccc(OC)c(NC(=O)C2CCC(CNc3c(N4CCC(C)CC4)c(=O)c3=O)CC2)c1 (stereo unspecified)	15*	HuH7 TTR inh=1;TTR act confirm=2
O=C1SCCC1NC(=O)C(c1ccccc1)c1ccccc1 (stereo unspecified)	18*	HuH7 TTR inh=0;TTR act confirm=-1
SMILES	TTR transcr act	others
COc1cc(CCN(C(=O)c2cc3ccccc3[nH]2)C(C)c2nc3ccccc3[nH]2)cc(OC)c1 (stereo unspecified)	13*	HuH7 TTR inh=-22;TTR act confirm=0
CC(C)CN(C(=O)CSc1nnnn1C)C1CCS(=O)(=O)C1 (stereo unspecified)	2
O=C(Nc1cnccn1)C1c2ccccc2Oc2ccccc21	-1
CCCNC(=O)CSc1nnc(-c2ccco2)n1C	3
NC(=O)CSc1nnc(-c2ccco2)n1-c1ccccc1	1
Cc1ccc(N2C(=O)C3CCCN3C2=S)cc1C (stereo unspecified)	20*	HuH7 TTR inh=-9;TTR act confirm=0
CC(C)Cn1c(-c2ccccc2)nc(=S)c2c1CCCC2	0
COc1ccc(N=C2SCC(=O)N2Cc2ccccc2)cc1	-1
O=C(CNc1cccc(C(F)(F)F)c1)N/N=C/c1cccc(Br)c1	-1
CCOC(=O)N1CCN(c2cc(=O)n(-c3ccc(OC)cc3)c(=O)[nH]2)CC1	9.7*	HuH7 TTR inh=-4;TTR act confirm=-1
Cc1nc(CC(C)C)cc(C(=O)N2CCCC(Nc3ccc(C)c(C)c3)C2)n1 (stereo unspecified)	1
COc1ccc(S(=O)(=O)NC(C)C(=O)Nc2ccccc2F)cc1 (stereo unspecified)	0
COC(=O)Cn1cc(C(=O)OC)c2ccccc21	-1
COc1ccc(-c2[nH]ncc2CN2CCN(Cc3cccs3)CC2)cc1F	0
O=C(/C=C/c1ccc(S(=O)(=O)N2CCOCC2)cc1)NCc1ccccc1F	1
Cc1ncc(CN2CCC(C(=O)Nc3ccc(-n4cccn4)cc3)CC2)s1	-1
CCOc1ccc(CCNC(=O)c2c(C)nn(-c3ccccc3)c2Cl)cc1OCC	12*	HuH7 TTR inh=-16;TTR act confirm=0
CCOC(=O)CCCCCCCCC(=O)Nc1ccc(-n2[nH]c(=O)cc2C)cc1	2
O=C1Nc2ccc(S(=O)(=O)NCc3ccccn3)c3cccc1c23	3
O=C(O)c1ccc(N2C(=O)c3cccc4c(C(=O)O)ccc(c34)C2=O)cc1	-1
CCOC(=O)C(NC(=O)c1cccc(Cl)c1)(OCc1ccc(F)cc1)C(F)(F)F (stereo unspecified)	25*	HuH7 TTR inh=-9;TTR act confirm=-1
Fc1ccc(OCCCCCn2ccnc2)cc1	-1
CS(=O)(=O)c1ccc2nc(NC(=O)Nc3cccc(Cl)c3)sc2c1	-5
Cc1cccc(NC(=O)C(C)Sc2nc3ccccc3c(=O)n2CCCN2CCOCC2)c1 (stereo unspecified)	21*	HuH7 TTR inh=-11;TTR act confirm=1
CC(=O)COc1ccc2c(C)c(C)c(=O)oc2c1	14*	HuH7 TTR inh=-9;TTR act confirm=8
SMILES	TTR transcr act	others
Cc1cc(C)n(-c2nc3ccccc3c(=O)n2OCCOc2ccccc2)n1	32*	HuH7 TTR inh=-10;TTR act confirm=-1
CNC(=O)N(O)C1N(C)C(=O)N(Cc2ccccc2)C1(C)C (stereo unspecified)	1
Cc1ccc(NC(=O)CSc2nnc(CN3CCOCC3)n2-c2ccccc2)cc1	-1
Fc1ccc(CNCc2ccc3c(c2)OCO3)cc1	-1
Nc1ccc(Nc2ccccc2)c(Cl)c1	2
CC1(C)CC(=O)C(C=NCCN2CCN(C(=S)NC3CCCCC3)CC2)=C(O)C1	2
CN(C)C(=O)c1ccc(Oc2ccc(C(=O)N(C)C)cc2)cc1	0
CCOC(=O)C(Cc1ccccc1)NC(=O)CNC(=O)CNC(=O)OCc1ccccc1 (stereo unspecified)	3
O=C(CSc1nnc(CNC(=O)c2cccc(C(F)(F)F)c2)o1)NCc1ccco1	4
CCOC(=O)[C@H]1[C@H]2COc3ccc(Br)cc3[C@@H]2N2C(=O)c3cc(OC)c(OC)cc3NC(=O)[C@@]12C	-2
O=C1c2ccccc2NC(c2ccccc2)N1CCCN1CCOCC1 (stereo unspecified)	-1
CCn1c(SC(C)C(=O)Nc2nnc(C)s2)nnc1-c1ccco1 (stereo unspecified)	-1
CC(C)(C)c1ccc(/C=C(\C#N)C(=O)Nc2ccccn2)cc1	-2
Cc1cc(N2CCN(C)CC2)nc2ccc(NC(=S)N3CCCCCC3)cc12	9.7*	HuH7 TTR inh=-25;TTR act confirm=0
